About 11,000 (3.1%) of roughly 360,000 compounds were called active. Entries that show only a call come without a potency. Roughly 4% stayed inconclusive and do not appear here. Calls come from the whole dose curve; as a rule, active = well fitted inhibition curve with a large enough effect; inconclusive = small, poorly fitted or top-dose-only effect; inactive = no such curve, though single readings can be large or run the other way. The full list was thinned out, with actives kept by preference.
The molecules below were run against Schistosoma mansoni thioredoxin glutathione reductase (TGR) (UniProt Q962Y6) (assay: qHTS Assay for the Inhibitors of Schistosoma Mansoni Peroxiredoxins). Conditions: purified TGR, DTNB reduction, TNB absorbance 405 nm; series mostly up to 114 µM.
Method in brief: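 Kinetic colorimetric format: TGR-catalysed, NADPH-driven DTNB reduction monitored via TNB absorbance. Enzyme dispensed at 20 nM; compound exposure 15 min at room temperature before reaction start.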
Note: nearly all actives have a fitted effect of over 60% in size.
Potency is the fitted concentration of half-maximal effect.

COc1ccc(OC)c(C(C)NC(=S)Nc2ccc(S(=O)(=O)Nc3ncccn3)cc2)c1 (stereo not drawn) was tested. Which Potency did it give?
Its Potency is “inactive”.

For Cn1cnc([N+](=O)[O-])c1Sc1ccccc1, which Potency is on record?
The Potency was 50.1 µM (active).

For O=C(Nc1ccc(-c2nc3cc(NC(=O)c4ccccc4Cl)ccc3o2)cc1)c1ccccc1Cl, which Potency is on record?
Its Potency is “inactive”.

CCOC(=O)c1cnc(COc2ccccc2Cl)[nH]c1=O was tested. Which Potency did it give?
The Potency was “inactive”.

Which Potency does the source give for COC(=O)Cc1ccc(NC(=S)NCc2ccco2)cc1 here?
Its Potency is “inactive”.

COc1cccc2c1cc1c(=O)n(CC(=O)N3CCN(c4cccc(Cl)c4)CC3)nc(C)n12 was tested. Which Potency did it give?
Its Potency is “inactive”.

COc1cccc(NC(=O)C(=O)NCC(c2ccc3c(c2)OCO3)N2CCN(C)CC2)c1 (stereo not drawn) was tested. Which Potency did it give?
The Potency was “inactive”.

O=C(Nc1ccccc1)O/N=C1\CCCCC1c1ccc([N+](=O)[O-])cc1[N+](=O)[O-] (stereo not drawn) was tested. Which Potency did it give?
The Potency was “inactive”.

How did the Potency turn out when Cc1cccc(N2CCN(C(=O)CCSCc3ccccc3F)CC2)c1C was run?
Its Potency is “inactive”.

With Oc1cc2c(cc1CN1CCN(c3ccccc3)CC1)OCO2 as the molecule, how does the Potency read?
Its Potency is 1.58 µM (active).

Which Potency does the source give for Fc1cc(Br)ccc1NC(=S)Nc1cccnc1 here?
The Potency was 10 µM (active).

For CCOC(=O)c1c(SCC(=O)Nc2cccc(C)c2C)nc(=O)[nH]c1C, which Potency is on record?
The Potency was “inactive”.

Which Potency does the source give for O=C(C1=C[C@H](c2ccc(C(F)(F)F)cc2)C[C@H](OCc2ccc(CO)cc2)O1)N1CCN(Cc2ccccc2)CC1 here?
The Potency was 28.2 µM (active).

Cc1nc2ccccn2c(=O)c1NC(=O)c1c(F)cccc1F was tested. Which Potency did it give?
The Potency was “inactive”.

Which Potency does the source give for COc1ccc(C(=O)c2oc3ccc(Br)cc3c2NC(C)=O)cc1 here?
The Potency was “inactive”.

With O=C(C1=C[C@H](c2coc3ccccc3c2=O)C[C@H](OCc2ccc(CO)cc2)O1)N1CCN(Cc2ccccc2)CC1 as the molecule, how does the Potency read?
Its Potency is “inactive”.

For COc1ccc(NS(=O)(=O)c2ccc(NC(=S)NC(=O)CC(C)C)cc2)cc1, which Potency is on record?
Its Potency is “inactive”.

For COc1cc(OC)cc(C(=O)NCCc2csc3nc(-c4ccccc4F)nn23)c1, which Potency is on record?
Its Potency is “inactive”.

O=C(NCc1ccccc1)c1cccc(NC(=O)N2CCSc3ncccc32)c1 was tested. Which Potency did it give?
The Potency was “inactive”.

With O=C(CSCc1cnn(-c2ccccc2)c1-n1cccc1)NCc1ccc(Cl)cc1 as the molecule, how does the Potency read?
Its Potency is “inactive”.

For COc1cc2nc(SCC(=O)Nc3ccccc3F)n3nc(-c4ccccc4)nc3c2cc1OC, which Potency is on record?
The Potency was “inactive”.

For O=C(Nc1c(C(=O)N2CCN(c3ccc(F)cc3)CC2)oc2ccccc12)c1ccco1, which Potency is on record?
Its Potency is “inactive”.

With CCS(=O)(=O)c1ncc(N(Cc2ccc(F)cc2)Cc2ccco2)c(C(=O)Nc2cc(C)ccc2C)n1 as the molecule, how does the Potency read?
Its Potency is “inactive”.

COc1ccc(CCNC2=CC(=O)CC(C)(C)C2)cc1 was tested. Which Potency did it give?
Its Potency is “inactive”.

How did the Potency turn out when CCOc1ccc(C(=O)c2cn(Cc3ccc(F)cc3)c3ccc(F)cc3c2=O)cc1 was run?
Its Potency is “inactive”.

For COc1ccc(-c2onc(C)c2C)cc1S(=O)(=O)NCc1cccs1, which Potency is on record?
Its Potency is “inactive”.

Which Potency does the source give for CCCCCCC(O)(CCN1CCCCC1)c1ccccc1 (stereo not drawn) here?
Its Potency is “inactive”.

How did the Potency turn out when CC(C)(C)C(=O)CSc1ccc(S(=O)(=O)N2CCCC2)cn1 was run?
Its Potency is “inactive”.

For O=C(CSc1nc2c(c(=O)[nH]1)CN(Cc1ccc3c(c1)OCO3)CC2)Nc1cc(F)ccc1F, which Potency is on record?
Its Potency is “inactive”.

Cc1ccc(NC(=O)Nc2ccc3oc(C)nc3c2)cc1 was tested. Which Potency did it give?
The Potency was “inactive”.

With CC(C)(C)OC(=O)N1CCC(c2c(C(=O)N3CCc4ccccc4C3)cnn2-c2ccc(F)cc2)CC1 as the molecule, how does the Potency read?
The Potency was “inactive”.

For CCOC(=O)Nc1ccc2c(c1)N(C(=O)CCCl)c1ccccc1[S@]2=O, which Potency is on record?
The Potency was 14.1 µM (active).

With CCCCC(CC)CNC(=O)C(=O)C1C(=O)Nc2ccccc21 (stereo not drawn) as the molecule, how does the Potency read?
The Potency was “inactive”.

How did the Potency turn out when O=C(CSc1nc2ccccc2nc1Cc1ccccc1)N1CCCCC1 was run?
The Potency was “inactive”.

With S=C(NCC1CCCO1)N1CCN(c2ccc(Cl)c(Cl)c2)CC1 (stereo not drawn) as the molecule, how does the Potency read?
The Potency was “inactive”.

How did the Potency turn out when O=C(c1ccc(C(F)(F)F)cc1)N1CCC(c2nc(-c3ccc(S(=O)(=O)N4CCCC4)cc3)no2)CC1 was run?
Its Potency is “inactive”.

For CCCCN(C(=O)c1ccc(C)o1)c1c(N)n(CCCC)c(=O)[nH]c1=O, which Potency is on record?
The Potency was “inactive”.

CCOc1ccccc1NC(=O)c1ccc2c(c1)CCN2S(=O)(=O)c1ccc(C)cc1 was tested. Which Potency did it give?
Its Potency is “inactive”.

CCc1cccc(C)c1NC(=O)COC(=O)CNC(=O)c1cccs1 was tested. Which Potency did it give?
Its Potency is “inactive”.

For Cc1ccc(CNC(=O)CCS(=O)(=O)c2ccc3c(c2)CC(C)N3C(=O)C2CC2)o1 (stereo not drawn), which Potency is on record?
The Potency was 44.7 µM (active).

How did the Potency turn out when Cn1c(=O)c2c(SCC(=O)NCC3CCCO3)nc(-c3ccccc3F)nc2n(C)c1=O (stereo not drawn) was run?
Its Potency is “inactive”.

O=c1[nH]c2cc(Br)ccc2n2cccc12 was tested. Which Potency did it give?
The Potency was “inactive”.

For C#CC(CCN1CCCCC1)(OC)c1ccccc1 (stereo not drawn), which Potency is on record?
Its Potency is “inactive”.

With CCOC(=O)C(=O)C1C(=O)Nc2ccccc21 (stereo not drawn) as the molecule, how does the Potency read?
The Potency was 28.2 µM (active).

For CCOc1ccccc1NC(=O)Cn1c(=O)n(-c2cccc(C)c2)c(=O)c2c1c1cc(OC)ccc1n2C, which Potency is on record?
The Potency was “inactive”.

With O=C(CSc1ccc(-c2ccco2)nn1)NCc1ccc2c(c1)OCO2 as the molecule, how does the Potency read?
Its Potency is 12.6 µM (active).

COc1ccc(N2CCN(C(c3cc4ccc(C)cc4[nH]c3=O)c3nnnn3C3CCCC3)CC2)cc1 (stereo not drawn) was tested. Which Potency did it give?
The Potency was “inactive”.

Which Potency does the source give for Cc1cc(C)cc(OCC(=O)Nc2c(C(=O)c3ccccc3)oc3ccccc23)c1 here?
The Potency was “inactive”.

For CCN(CC)S(=O)(=O)c1ccc2c(c1)c(=O)c(C(=O)N1CCN(c3cccc(Cl)c3)CC1)cn2C, which Potency is on record?
The Potency was “inactive”.

How did the Potency turn out when Cc1ccc(C)c(CNC(=O)c2cc3ccccn3n2)c1 was run?
The Potency was “inactive”.

Which Potency does the source give for CCc1ccc(CCC(=O)Nc2ccc(S(N)(=O)=O)cc2)o1 here?
Its Potency is 50.1 µM (active).

With CN1CCN(S(=O)(=O)c2ccc(N3CCN(c4ccccc4O)CC3)c([N+](=O)[O-])c2)CC1 as the molecule, how does the Potency read?
The Potency was “inactive”.

How did the Potency turn out when Cc1ccc(NC(=O)CSc2nc3c(c(=O)[nH]2)CN(Cc2ccc4c(c2)OCO4)CC3)cc1C was run?
The Potency was “inactive”.

Which Potency does the source give for COc1ccc(NC(=O)CSc2nccn2Cc2ccc3c(c2)OCO3)cc1 here?
The Potency was “inactive”.

Which Potency does the source give for COc1ccc2oc(=N)c(C(=O)Nc3ccc(Br)cc3)cc2c1 here?
The Potency was “inactive”.

How did the Potency turn out when CCCn1c2ccccc2c2cnn(CC(=O)N(CC)c3cc(C)ccc3C)c(=O)c21 was run?
The Potency was “inactive”.

With O=c1c2ccccc2oc2nc(C3CCCCC3)n(Cc3ccco3)c(=O)c12 as the molecule, how does the Potency read?
The Potency was “inactive”.

For COC(=O)c1ccccc1NC(=O)c1ccc2c(=O)n3c(nc2c1)CCCCC3, which Potency is on record?
The Potency was “inactive”.

For Cc1nn(C(C)C(=O)NCCc2ccccc2)c(=O)c2c1sc1ccccc12 (stereo not drawn), which Potency is on record?
The Potency was “inactive”.

Which Potency does the source give for O=[N+]([O-])c1ccc(N/N=C2/CCCCC2c2ccccn2)c([N+](=O)[O-])c1 (stereo not drawn) here?
The Potency was 8.91 µM (active).

How did the Potency turn out when O=C(Nc1ccccc1N1CCCC1)c1ccc2ccccc2c1 was run?
Its Potency is “inactive”.

For CCOC(=O)c1c(NC(C)=O)c2c3c(sc2n1Cc1c(C)cc(C)cc1C)CCCC3, which Potency is on record?
The Potency was “inactive”.

With O=C(CC(c1cccs1)N1Cc2ccccc2C1=O)Nc1ccc(F)cc1F (stereo not drawn) as the molecule, how does the Potency read?
Its Potency is “inactive”.

Reference: PubChem BioAssay AID485364 (National Center for Advancing Translational Sciences (NCATS), 2010)
